“And” between values parts separate entries of the source, which are not always exact repeats. Equal entries are not always repeated. This is part of a sample that, as a whole, favours compounds with a hit. Of some 79,000 tested, about 15% had one in any assay. Some compounds were tested as several samples or in several runs, with calls that do not always agree. The source made the active and inactive calls. No stated cut-off is given here; in the data, active means growth inhibition above about 70%; inactive means the rest. *1 amine or outer side, *2 acyl side, *3 side chain or, on linkers, in order; H or OH if unused. Where a SMILES comes first, the peptide text is derived from it. Bridges are numbered along the chain shown (N, C = ends). Roman numbers before positions name the chains, in order. [ ]: non-standard residue; d: D form. Actinocin(9to1) = Cc1c2oc3c(C)ccc(C(=O)[*:1])c3nc-2c(C(=O)[*:2])c(N)c1=O; NMeY = CN[CH](Cc1ccc(O)cc1)C(=O)O; Sar = CNCC(=O)O
Assay: NCI Yeast Anticancer Drug Screen. Data for the bub3 strain (AID 167)
Settings: S. cerevisiae bub3 mutant strain, at 50.0 µM, stronger effect = higher value
Summary of the method: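 Readout: yeast growth inhibition, expressed relative to vehicle-only wells. The test organism is a mutant strain from a panel with lesions in DNA repair or checkpoint genes.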

**Q.** Which growth inhibition does the source give for O=C1CCSSCCC(=O)NCCN1 here?
**A.** 6.65% (inactive) and 29% (inactive)

**Q.** Which growth inhibition does the source give for COC1C(C)OCOC2COCOC21 (stereo not given) here?
**A.** 9.05% (inactive) and -3.8% (inactive)

**Q.** For C[N+](C)(C)CCOC(=O)c1ccccc1CBr, which growth inhibition is on record?
**A.** 35.5% (inactive) and 99.2% (active)

**Q.** For C[N+](C)(C)CCOP(=O)(O)OP(=O)([O-])OCC1CCC(n2ccc(N)nc2=O)O1 (stereo not given), which growth inhibition is on record?
**A.** -38.6% (inactive) and 2.55% (inactive)

**Q.** With C/C(=N\O)c1ccccc1 as the molecule, how does the growth inhibition read?
**A.** 8.3% (inactive) and -2.6% (inactive)

**Q.** With O=C(CC(=O)c1cccnc1)NC(=O)c1ccccc1 as the molecule, how does the growth inhibition read?
**A.** 3.9% (inactive) and 7.6% (inactive)

**Q.** For Cc1ccc(S(=O)(=O)NN)cc1, which growth inhibition is on record?
**A.** -30.2% (inactive) and 16.4% (inactive)

**Q.** With O=c1oc2c(O)c(O)cc3c(=O)oc4c(O)c(O)cc1c4c23 as the molecule, how does the growth inhibition read?
**A.** 29% (inactive) and -35.9% (inactive)

**Q.** With C/C(=N\NS(C)(=O)=O)C(C)(C)C as the molecule, how does the growth inhibition read?
**A.** -35.5% (inactive) and -20.8% (inactive)

**Q.** For CCOC(=O)C(OC1OC(C(=O)OC)C(OC(C)=O)C(OC(C)=O)C1OC(C)=O)c1ccccc1 (stereo not given), which growth inhibition is on record?
**A.** -6.85% (inactive) and -17.8% (inactive)

**Q.** With O=C(OC(=C(c1ccccc1)c1ccccc1)c1ccccc1)c1ccccc1 as the molecule, how does the growth inhibition read?
**A.** -0.05% (inactive) and 5.6% (inactive)

**Q.** For Cc1ccc(N(O)C(C)(C)C)cc1, which growth inhibition is on record?
**A.** -23.9% (inactive) and 13.8% (inactive)

**Q.** For Cc1c2oc3c(C)ccc(C(=O)NC4C(=O)NC(C(C)C)C(=O)N5CCCC5C(=O)N(C)CC(=O)N(C)C(Cc5ccc(O)cc5)C(=O)OC4C)c3nc-2c(C(=O)NC2C(=O)NC(C(C)C)C(=O)N3CCCC3C(=O)N(C)CC(=O)N(C)C(Cc3ccc(O)cc3)C(=O)OC2C)c(N)c1=O (stereo not given) (I: TVP[Sar][NMeY] / II: TVP[Sar][NMeY]; ester I:1-I:C, II:1-II:C; linker I:N-II:N via Actinocin(9to1); configuration not given here), which growth inhibition is on record?
**A.** -8.7% (inactive) and 0.35% (inactive)

**Q.** With CC(O)C(O)C(O)C(O)CO (stereo not given) as the molecule, how does the growth inhibition read?
**A.** -18.9% (inactive) and -5.9% (inactive)

**Q.** For Cc1ccc2ccccc2[n+]1C, which growth inhibition is on record?
**A.** -1.5% (inactive) and -26.8% (inactive)

From PubChem BioAssay (NCI)
